{"source": "the supplement of paper PMC7156485", "note": "± gives the standard deviation of the averaged measurements.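 Further: TDF denotes transformed human dermal fibroblasts of mesenchymal origin.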"}
{"tested_on": "HCC1569", "assay": "cell number relative to DMSO (% of DMSO); higher = more cells (less growth inhibition / toxicity)", "settings": "concentration: 10 µM; 24 h", "how_it_was_run": "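For HCC1569 and TDF cells, compounds at 10 µM were applied for 24 h at 37 °C in triplicate in 384-well plates. Cells were fixed in 3.7% formaldehyde, stained for H1.0 and with DAPI, and imaged at ×10 over six fields per well. The endpoint, H1.0 nuclear intensity or cell number, is shown as percent of the plate control using the median of replicates. Positional effects were smoothed for HCC1569 only.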"}
{"smiles": "COc1ccc(C(=O)/C(Cc2cc(OC)c(OC)c(OC)c2)=C(\\C(=O)[O-])c2ccc3c(c2)OCO3)cc1.[Na+]", "cell number": 97.7}
{"smiles": "N#CC(=Cc1ccc(O)c(O)c1)C(=O)NCCc1ccccc1", "note": "[Tyrphostin AG 698]", "cell number": 84.3}
{"smiles": "CC(C)COCC(CN(Cc1ccccc1)c1ccccc1)N1CCCC1.Cl", "note": "(stereo not given) [Bepridil.HCl]", "cell number": 102}
{"smiles": "C=C1C(=CC=C2CCCC3(C)C2CCC3C(C)C=CC(O)C2CC2)CC(O)CC1O", "note": "(stereo not given) [Calcipotriene]", "cell number": 97.8}
{"smiles": "CCN1C(=O)C=CC1=O", "note": "[N-Ethylmaleimide]", "cell number": "102 ± 5.4"}
{"smiles": "O=C(O)c1cc2cc(F)ccc2[nH]1", "note": "[5-Fluoroindole-2-carboxylic acid]", "cell number": 99.3}
{"smiles": "C#Cc1cccc(Nc2ncnc3cc(OCCOC)c(OCCOC)cc23)c1", "note": "[Erlotinib]", "cell number": "94.8 ± 8"}
{"smiles": "CCCCCCCCCCCCCCCC(=O)O", "note": "[Hexadecanoic acid]", "cell number": 97.3}
{"smiles": "CCC(=O)OC1(C(=O)SCF)C(C)CC2C3CC(F)C4=CC(=O)C=CC4(C)C3(F)C(O)CC21C", "note": "(stereo not given)", "cell number": 98.9}
{"smiles": "CCCCCCCCCCCCCCCCCCCC(=O)O", "note": "[Eicosanoic acid]", "cell number": 99.8}
{"smiles": "CCCOc1cc2c(cc1\\C(C)=C/C=C/C(C)=C/C(=O)O)C(C)(C)CCC2(C)C", "cell number": 97.9}
{"smiles": "CC(NC(=O)C(C#N)=Cc1ccc(O)c(O)c1)c1ccccc1", "note": "(stereo not given) [Tyrphostin AG 527]", "cell number": 91.2}
{"smiles": "Cl.NCC1OC(C23CC4CC(CC(C4)C2)C3)Cc2c1ccc(O)c2O", "note": "(stereo not given)", "cell number": 73.5}
{"smiles": "CN(C)CCC=C1c2ccccc2COc2ccc(CC(=O)O)cc21", "note": "[Olopatadine]", "cell number": 102}
{"smiles": "CCCCCC#CCC#CCC#CCC#CCCCC(=O)O", "note": "[5,8,11,14-Eicosatetraynoic acid]", "cell number": 105}
{"smiles": "NC(C(=O)NC1C(=O)N2C(C(=O)O)=C(Cl)CSC12)c1ccccc1", "note": "(stereo not given) [Cefaclor]", "cell number": 101}
{"smiles": "Cn1sc(=O)n(Cc2ccccc2)c1=O", "note": "[GSK-3b Inhibitor I]", "cell number": 98.9}
{"smiles": "CCCCCCCCC=CCC=CCC=CCCCC(=O)O", "note": "[5(Z), 8(Z), 11(Z)-Eicosatrienoic Acid]", "cell number": "102 ± 2.9"}
{"smiles": "Fc1ccc(-c2c3cccc(C(F)(F)F)c3nn2Cc2ccc(F)cc2Cl)cc1", "cell number": 100}
{"smiles": "CCCCCCCCCCCCCCCC(O)C(N)CO", "note": "(racemic) [DL-erythro-Dihydrosphingosine]", "cell number": 102}
{"smiles": "CC12CCC3c4ccc(O)cc4CCC3C1CCC2O", "note": "(stereo not drawn) [beta-Estradiol]", "cell number": 90.6}
{"smiles": "CC(C)(ON=C(C(=O)NC1C(=O)N2C(C(=O)[O-])=C(C[n+]3ccccc3)CSC12)c1csc(N)n1)C(=O)O", "note": "(stereo not given) [Ceftazidime]", "cell number": 103}
{"smiles": "CCN(CC)C(=O)c1ccc(Nc2nc(OCC3CCCCC3)c3[nH]cnc3n2)cc1", "note": "[Cdk2 Inhibitor IV,                 NU6140]", "cell number": 73.4}
{"smiles": "NS(=O)(=O)c1cc2c(cc1Cl)NC=NS2(=O)=O", "note": "[Chlorothiazide]", "cell number": 105}
{"smiles": "NC(N)=NCCC[C@H](N)C(=O)O", "note": "[L-Arginine]", "cell number": 102}
{"smiles": "CCC(=O)OC1(C(=O)CCl)C(C)CC2C3CCC4=CC(=O)C=CC4(C)C3(F)C(O)CC21C", "note": "(stereo not given) [Clobetasol Propionate]", "cell number": 109}
{"smiles": "Cl.Nc1c2c(nc3ccccc13)CCCC2", "note": "[9-Amino-1,2,3,4-tetrahydroacridine hydrochloride]", "cell number": 105}
{"smiles": "CN1c2ccccc2C(=O)N2CCc3c([nH]c4ccccc34)C21", "note": "(stereo not given) [Evodiamine]", "cell number": 61.2}
{"smiles": "Cl.Clc1cccc(Cl)c1NC1=NCCN1", "note": "[Clonidine hydrochloride]", "cell number": 99.2}
{"smiles": "CCCCCCCCCCCC(=O)O", "note": "[Dodecanoic acid]", "cell number": 100}
{"smiles": "O=C1CC(c2ccc(O)cc2)Oc2cc(OC3OC(CO)C(O)C(O)C3O)cc(O)c21", "note": "(stereo not given) [Narigenin-7-O-glucoside]", "cell number": 101}
{"smiles": "CCCC1OC2CC3C4CCC5=CC(=O)C=CC5(C)C4C(O)CC3(C)C2(C(=O)CO)O1", "note": "(stereo not given) [Budesonide]", "cell number": 97.2}
{"smiles": "CC(c1cc2ccccc2s1)N(O)C(N)=O", "note": "(stereo not given) [Zileuton]", "cell number": 102}
{"smiles": "CC1CNc2c(cccc2S(=O)(=O)N[C@@H](CCCN=C(N)N)C(=O)N2CC[C@@H](C)C[C@@H]2C(=O)O)C1.O", "note": "(stereo not given in full)", "cell number": 102}
{"smiles": "O=C1Nc2cc(Br)ccc2C1=C1N=c2ccccc2=C1NO", "note": "[GSK-3 Inhibitor IX]", "cell number": 56.3}
{"smiles": "O=[N+]([O-])c1ccc([O-])c(OS(=O)(=O)[O-])c1.[K+].[K+]", "note": "[dipotassium 5-nitro-2-oxidophenyl sulfate]", "cell number": 99.5}
{"smiles": "CC(C)Cn1c(=O)n(C)c(=O)c2[nH]cnc21", "note": "[3-Isobutyl-1-methylxanthine]", "cell number": 114}
{"smiles": "Cc1ccc(Cl)c(Nc2ccccc2C(=O)[O-])c1Cl.[Na+]", "note": "[Meclofenamic acid sodium]", "cell number": 106}
{"smiles": "Cl.Clc1ccc2nsnc2c1NC1=NCCN1", "note": "[Tizanidine.HCl]", "cell number": 118}
{"smiles": "COc1cc(C)c(C=CC(C)=CC=CC(C)=CC(=O)O)c(C)c1C", "note": "[Acitretin]", "cell number": 98.5}
